# Experimental data published in PubChem BioAssay.
# Values without a mark were called inactive. For some of these results: Measured potencies and affinities stand elsewhere. The list shows a part of the results. Active and inactive are the calls of the source.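 The calls were made as follows, unless noted: active = fluorescence ratio normalized to control raised more than 50% in primary screen plus both repeat runs; inactive = the rest.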
# Assays:
# [1] = system: TRPC4 beta (transient receptor potential cation channel C4), mouse; test: activators of mouse TRPC4 channel, confirmation, cell-based, Fluo4 calcium, HEK293 TRPC4beta/mu-opioid, duplicates, 10 µM (AID 2426); conditions: Fluo4 calcium fluorescence, at 10 µM; stronger effect = higher value;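 as to activation: percent rise of integrated ratio over buffer wells lacking compound which define 0%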
# [2] = system: transient receptor potential cation channel C4 beta (TRPC4), mouse; test: activators of mouse TRPC4 channel, confirmation, cell-based, second round, Fluo4, HEK293 TRPC4beta/mu-opioid, 1 µM (AID 2461;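 active = primary screen active and over 50% activation in each of two duplicate runs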); conditions: Fluo4 calcium fluorescence, at 1 µM; stronger effect = higher value
# [3] = system: TRPC4 (transient receptor potential cation channel C4 beta), mouse; test: positive allosteric modulators of mouse TRPC4, confirmation, cell-based, second round, Fluo-4, HEK293 TRPC4beta/mu-opioid, 1 µM (AID 2554;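 active = primary screen hit whose fluorescence ratio, in both repeats, exceeds the weak agonist control mean by 3 SD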); conditions: DAMGO EC20, Fluo-4 calcium flux, at 1 µM; stronger effect = higher value
# [4] = system: TRPC4 beta (transient receptor potential cation channel C4), mouse; test: positive allosteric modulators of mouse TRPC4, confirmation, cell-based, Fluo-4, HEK293 TRPC4beta/mu-opioid (AID 2555;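 active = primary screen hit whose calcium fluorescence ratio, in both repeats, exceeds the weak agonist control mean by 3 SD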); conditions: DAMGO EC20, Fluo-4 calcium flux, at 10 µM; stronger effect = higher value
# [5] = target: Short transient receptor potential channel 4 (Mus musculus) (UniProt Q9QUQ5); test: inhibitors of mouse TRPC4 channel, confirmation, cell-based, Fluo4, HEK293 TRPC4beta/mu-opioid (AID 2636;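 active = calcium signal cut by more than 3 SD below the full-agonist control yet still positive, in both repeats and the earlier primary screen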); conditions: DAMGO, Fluo4 calcium flux, at 10 µM; stronger effect = higher value
# [6] = target: Short transient receptor potential channel 4 (Mus musculus) (UniProt Q9QUQ5); test: inhibitors of mouse TRPC4 channel, confirmation, cell-based, second round, Fluo4, HEK293 TRPC4beta/mu-opioid, 1 µM (AID 2637;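 active = calcium signal ratio cut to more than 3 SD under the fully stimulated control mean yet still positive, in both repeats and the primary screen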); conditions: Fluo4 calcium flux, DAMGO, at 1 µM; stronger effect = higher value
# [7] = target: Short transient receptor potential channel 4 (Mus musculus) (UniProt Q9QUQ5); test: mouse TRPC4 channel activators, dose response, cell-based, HEK293 TRPC4/mu-opioid, Fluo-4 calcium (AID 434937;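 active = primary screen activator hit with a dose response curve and TRPC4 channel activation at any tested dose; inactive = no activation, no dose response, or not a primary hit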)
# [8] = target: Short transient receptor potential channel 4 (Mus musculus) (UniProt Q9QUQ5); test: TRPC4 positive allosteric modulators, dose response, cell-based, HEK293 TRPC4/mu-opioid, Fluo-4 calcium, EC20 DAMGO (AID 434941;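 active = earlier screen potentiator hit that boosts the TRPC4 ion channel at some dose, with a dose response; inactive = no potentiation, no dose response, or not a prior hit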;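 also: calcium entry triggered by an EC20 dose of DAMGO at the co-expressed mu-opioid receptor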)
# [9] = target: Short transient receptor potential channel 4 (Mus musculus) (UniProt Q9QUQ5); test: mouse TRPC4 channel inhibitors, dose response, cell-based, HEK293 TRPC4/mu-opioid, Fluo-4 calcium (AID 434942;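 active = primary screen inhibitor hit that blocks the TRPC4 channel at some tested dose, yielding a dose curve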)
# [10] = target: Short transient receptor potential channel 6 (Mus musculus) (UniProt Q61143); test: inhibition of mouse TRPC6 channel, confirmation, selectivity assay for TRPC4 inhibitor project, cell-based, HEK293, membrane potential dye, duplicate (AID 434948;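 active = active in primary screen and both duplicates, each dropping signal beyond three positive-control SD with fluorescence still positive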); conditions: HEK293 TRPC6, membrane potential dye fluorescence, at 10 µM, stimulated with maximal-effect acetylcholine; stronger effect = higher value
# [11] = target: Short transient receptor potential channel 6 (Mus musculus) (UniProt Q61143); test: activation of mouse TRPC6 channel, confirmation, selectivity assay for TRPC4 activator project, cell-based, HEK293, membrane potential dye, duplicate (AID 434950;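 active = membrane potential signal rise above negative control mean plus 3 SD in both duplicates, also active in the earlier TRPC4 screen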;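 as to activation: 0% = buffer only wells and 100% = acetylcholine maximal-effect wells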); conditions: HEK293 TRPC6, membrane potential fluorescence, at 10 µM; stronger effect = higher value
# [12] = target: Short transient receptor potential channel 6 (Mus musculus) (UniProt Q61143); test: TRPC6 potentiation by TRPC4 potentiator hits, confirmation, selectivity assay for TRPC4 potentiator project, HEK293 cells, membrane potential dye, duplicate (AID 434952;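 active = compound raising the membrane signal above positive-control mean plus 3 SD in both repeats, and a primary screen hit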); conditions: HEK293 TRPC6, membrane potential dye fluorescence, at 10 µM, maximal acetylcholine added after compound; stronger effect = higher value
# [13] = target: Short transient receptor potential channel 4 (Mus musculus) (UniProt Q9QUQ5); test: calcium flux activators in TRPC4/5HT1a cells, counter-screen for TRPC4 activator project, cell-based, second counter screen, HEK293 TRPC4/5HT1a, Fluo-4 (AID 434977;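 active = calcium signal rise above buffer-control mean plus 5 SD in both duplicates, and also a hit in the primary screen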;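 as to activation: plate controls were assay buffer for no effect and maximal serotonin response for full effect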); conditions: Fluo-4 calcium flux, at 10 µM; stronger effect = higher value
# [14] = calcium flux inhibitors in TRPC4/5HT1a cells, confirmation, counter-screen for TRPC4 inhibitor project, cell-based, second counter screen, HEK293 TRPC4/5HT1a, Fluo-4 (AID 434978;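 active = primary screen active whose calcium signal fell more than 3 SD beyond the full-serotonin control mean in both duplicate plates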;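 also: serotonin given first at submaximal then at maximal dose after compound preincubation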); conditions: Fluo-4 calcium flux, at 10 µM, serotonin added to trigger calcium flux; stronger effect = higher value
# [15] = system: TRPC4 (mouse), co-expressed with 5HT1a in HEK293; test: calcium flux potentiators in TRPC4/5HT1a cells, confirmation, counter-screen for TRPC4 potentiator project, cell-based, second counter screen, HEK293 TRPC4/5HT1a, Fluo-4 (AID 434979;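 active = signal rise over 3 SD above mean of control wells given weak agonist, in both repeats and first screen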); conditions: Fluo-4 calcium flux, at 10 µM, serotonin added at its EC20 dose; stronger effect = higher value
# [16] = calcium flux activation in mu-opioid HEK293 cells, confirmation, counter-screen for TRPC4 activator project, cell-based, HEK293 mu-opioid receptor line (AID 449723;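 active = hit in primary screen, with calcium signal over 5 SD above buffer well mean in both duplicates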;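 also: counter screen cells carry the mu-opioid receptor alone and lack TRPC4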); conditions: Fluo-4 calcium fluorescence, at 10 µM; stronger effect = higher value
# [17] = calcium flux enhancement in mu-opioid HEK293 cells, confirmation, counter-screen for TRPC4 allosteric potentiator project, cell-based, HEK293 mu-opioid receptor line (AID 449724;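 active = calcium signal rise more than 3 SD above the low-dose agonist control mean, in both duplicate plates and the primary screen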); conditions: Fluo-4 calcium flux, at 10 µM, compound added before EC20 DAMGO stimulus; stronger effect = higher value
# [18] = nonspecific thallium flux increase in parental CHO-K1, confirmation, counter-screen for KCNQ2 potentiator project, cell-based, FluxOR thallium flux, duplicate (AID 2282;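 active = signal rise of at least 3 SD above the untreated control mean, in both duplicate wells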;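 also: counter screen of KCNQ2 potentiator hits so any rise reflects channel-independent effects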); conditions: parental CHO-K1 cells, FluxOR thallium flux fluorescence; at 10 µM; stronger effect = higher value; zero = vehicle mean+3SD, 100% = vehicle-minus-blank window
# [19] = target: Potassium voltage-gated channel subfamily KQT member 1 (Homo sapiens) (UniProt P51787); test: human KCNQ1 channel potentiation off-target, confirmation, selectivity assay for KCNQ2 potentiator project, cell-based, CHO, FluxOR thallium flux (AID 2283;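 active = fluorescence ratio rise of at least 3 SD of vehicle wells above their mean, in both replicate wells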;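 also: 0% = vehicle mean plus 3 SD and 100% = vehicle minus unstimulated blank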); conditions: CHO KCNQ1 stable, FluxOR thallium flux fluorescence; at 10 µM; stronger effect = higher value; beyond 3SD, as % of vehicle-control signal
# [20] = target: Potassium voltage-gated channel subfamily KQT member 2 (Rattus norvegicus) (UniProt O88943); test: rat KCNQ2 channel potentiators, confirmation, cell-based, CHO, FluxOR thallium flux, duplicate (AID 2287;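 active = fluorescence ratio rising 3 SD or more over the vehicle control mean in both replicates, plus primary screen hit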;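 also: peak minus minimum thallium fluorescence divided by baseline after K/Tl stimulus; 0% = vehicle mean plus 3 SD and 100% = vehicle minus unstimulated blank difference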); conditions: CHO-KCNQ2 cells, FluxOR thallium flux fluorescence; at 10 µM; stronger effect = higher value
# Potassium voltage-gated channel subfamily KQT member 2 (Rattus norvegicus), sequence (O88943 whole entry, looked up): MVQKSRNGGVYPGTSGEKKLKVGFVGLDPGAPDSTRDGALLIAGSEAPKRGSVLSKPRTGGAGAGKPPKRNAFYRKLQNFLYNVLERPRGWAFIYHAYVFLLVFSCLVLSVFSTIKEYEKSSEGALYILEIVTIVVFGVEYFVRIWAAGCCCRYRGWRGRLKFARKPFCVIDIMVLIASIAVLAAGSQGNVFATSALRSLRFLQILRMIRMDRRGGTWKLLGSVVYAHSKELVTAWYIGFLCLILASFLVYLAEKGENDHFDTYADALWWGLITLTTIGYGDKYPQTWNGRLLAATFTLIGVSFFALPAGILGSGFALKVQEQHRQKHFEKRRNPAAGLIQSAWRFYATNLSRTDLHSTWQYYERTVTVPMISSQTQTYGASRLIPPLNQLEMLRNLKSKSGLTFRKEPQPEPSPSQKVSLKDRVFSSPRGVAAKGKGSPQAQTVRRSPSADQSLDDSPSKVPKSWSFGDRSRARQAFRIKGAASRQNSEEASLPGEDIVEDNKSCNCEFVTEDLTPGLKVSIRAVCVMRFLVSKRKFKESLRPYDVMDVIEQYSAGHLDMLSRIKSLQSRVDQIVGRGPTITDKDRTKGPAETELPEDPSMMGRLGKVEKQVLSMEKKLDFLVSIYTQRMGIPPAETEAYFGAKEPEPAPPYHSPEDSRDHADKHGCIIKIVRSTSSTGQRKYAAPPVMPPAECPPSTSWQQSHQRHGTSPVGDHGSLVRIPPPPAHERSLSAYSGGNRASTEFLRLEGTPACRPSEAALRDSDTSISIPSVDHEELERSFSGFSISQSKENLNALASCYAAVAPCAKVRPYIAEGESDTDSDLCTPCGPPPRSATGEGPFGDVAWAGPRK
# Short transient receptor potential channel 4 (Mus musculus), sequence (Q9QUQ5 whole entry, looked up): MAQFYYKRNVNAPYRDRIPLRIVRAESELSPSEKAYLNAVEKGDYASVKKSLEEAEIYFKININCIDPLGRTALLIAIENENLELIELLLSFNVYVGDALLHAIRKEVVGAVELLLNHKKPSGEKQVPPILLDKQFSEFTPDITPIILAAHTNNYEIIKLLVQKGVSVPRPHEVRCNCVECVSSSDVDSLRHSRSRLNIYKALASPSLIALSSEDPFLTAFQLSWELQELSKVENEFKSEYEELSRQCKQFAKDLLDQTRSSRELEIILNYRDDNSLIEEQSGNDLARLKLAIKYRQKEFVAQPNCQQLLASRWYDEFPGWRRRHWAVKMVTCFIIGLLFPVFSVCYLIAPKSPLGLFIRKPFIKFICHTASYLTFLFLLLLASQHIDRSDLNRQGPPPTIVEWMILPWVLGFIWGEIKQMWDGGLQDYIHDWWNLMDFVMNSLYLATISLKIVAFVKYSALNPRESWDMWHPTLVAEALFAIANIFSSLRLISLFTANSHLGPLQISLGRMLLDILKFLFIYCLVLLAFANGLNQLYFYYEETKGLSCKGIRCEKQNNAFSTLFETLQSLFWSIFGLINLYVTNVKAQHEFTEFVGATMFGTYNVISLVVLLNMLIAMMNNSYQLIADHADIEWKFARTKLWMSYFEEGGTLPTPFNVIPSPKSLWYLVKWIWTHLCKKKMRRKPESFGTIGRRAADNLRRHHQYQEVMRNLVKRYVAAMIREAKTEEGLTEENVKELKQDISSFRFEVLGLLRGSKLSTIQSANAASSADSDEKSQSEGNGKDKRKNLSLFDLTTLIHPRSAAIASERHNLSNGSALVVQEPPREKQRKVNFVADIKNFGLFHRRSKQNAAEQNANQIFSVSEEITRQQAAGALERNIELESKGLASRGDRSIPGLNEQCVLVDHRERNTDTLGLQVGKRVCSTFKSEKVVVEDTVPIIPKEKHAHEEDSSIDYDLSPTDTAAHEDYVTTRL
# Potassium voltage-gated channel subfamily KQT member 1 (Homo sapiens), sequence (P51787 whole entry, looked up): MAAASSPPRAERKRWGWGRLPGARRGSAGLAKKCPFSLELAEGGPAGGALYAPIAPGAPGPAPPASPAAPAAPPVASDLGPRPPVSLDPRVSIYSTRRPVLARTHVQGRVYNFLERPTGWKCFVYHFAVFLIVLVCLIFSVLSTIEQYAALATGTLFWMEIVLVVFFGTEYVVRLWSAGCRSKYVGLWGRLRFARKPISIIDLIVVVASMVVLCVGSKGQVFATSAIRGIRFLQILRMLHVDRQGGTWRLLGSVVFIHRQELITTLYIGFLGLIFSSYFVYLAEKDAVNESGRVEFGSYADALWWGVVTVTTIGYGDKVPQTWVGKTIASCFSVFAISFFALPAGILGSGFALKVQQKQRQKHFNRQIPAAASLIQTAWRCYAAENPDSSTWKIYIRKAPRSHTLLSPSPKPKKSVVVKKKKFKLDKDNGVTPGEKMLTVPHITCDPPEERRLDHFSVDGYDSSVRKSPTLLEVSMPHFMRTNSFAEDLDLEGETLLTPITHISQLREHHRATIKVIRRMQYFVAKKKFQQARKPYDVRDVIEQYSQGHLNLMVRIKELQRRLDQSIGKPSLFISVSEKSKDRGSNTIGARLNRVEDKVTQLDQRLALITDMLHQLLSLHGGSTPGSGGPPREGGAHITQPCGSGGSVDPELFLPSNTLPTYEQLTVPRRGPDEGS
# Short transient receptor potential channel 6 (Mus musculus), sequence (Q61143 whole entry, looked up): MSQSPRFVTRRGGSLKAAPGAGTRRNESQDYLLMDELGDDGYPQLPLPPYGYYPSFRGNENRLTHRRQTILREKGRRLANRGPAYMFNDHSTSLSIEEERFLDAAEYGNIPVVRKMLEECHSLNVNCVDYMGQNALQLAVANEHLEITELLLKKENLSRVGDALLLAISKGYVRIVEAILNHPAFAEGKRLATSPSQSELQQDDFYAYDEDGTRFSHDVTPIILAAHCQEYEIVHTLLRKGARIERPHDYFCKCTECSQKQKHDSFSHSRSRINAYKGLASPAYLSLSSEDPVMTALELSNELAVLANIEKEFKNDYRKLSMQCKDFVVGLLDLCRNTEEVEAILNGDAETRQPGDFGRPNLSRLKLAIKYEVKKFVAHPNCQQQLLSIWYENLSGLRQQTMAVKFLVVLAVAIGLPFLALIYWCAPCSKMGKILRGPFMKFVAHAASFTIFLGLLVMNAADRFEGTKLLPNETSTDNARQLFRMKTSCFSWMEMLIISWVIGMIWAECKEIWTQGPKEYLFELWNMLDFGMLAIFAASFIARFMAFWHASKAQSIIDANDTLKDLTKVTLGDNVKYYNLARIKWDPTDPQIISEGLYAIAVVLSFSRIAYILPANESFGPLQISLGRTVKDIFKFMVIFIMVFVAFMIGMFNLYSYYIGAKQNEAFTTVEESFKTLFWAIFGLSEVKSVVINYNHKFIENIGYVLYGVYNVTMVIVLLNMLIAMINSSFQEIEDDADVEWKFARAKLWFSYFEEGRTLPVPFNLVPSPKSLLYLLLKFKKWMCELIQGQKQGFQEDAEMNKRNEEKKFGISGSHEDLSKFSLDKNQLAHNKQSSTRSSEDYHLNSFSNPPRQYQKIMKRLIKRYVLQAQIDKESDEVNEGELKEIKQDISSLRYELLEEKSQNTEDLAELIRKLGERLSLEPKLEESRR
smiles,measurement,setting,value
COc1ccc(S(=O)(=O)n2nc(OC(=O)c3ccccc3Br)cc2N)cc1,outcome,[1],inactive
same,outcome,[2],inactive
same,outcome,[3],inactive
same,outcome,[4],inactive
same,outcome,[5],inactive
same,outcome,[6],inactive
same,outcome,[7],inactive
same,outcome,[8],inactive
same,outcome,[9],inactive
same,outcome,[10],inactive
same,outcome,[11],inactive
same,outcome,[12],inactive
same,outcome,[13],inactive
same,outcome,[14],inactive
same,outcome,[15],inactive
same,outcome,[16],inactive
same,outcome,[17],inactive
O=c1c2cc(Br)ccc2nc(-c2cccc(Cl)c2)n1O,activity increase over 3SD of controls,[18],-14.4%
same,activation over 3SD threshold,[19],68.1% (active)
same,"potentiation, less the hit threshold",[20],84.4% (active)
same,activation,[1],223% (active)
same,outcome,[2],inactive
same,outcome,[3],inactive
same,outcome,[4],inactive
same,outcome,[5],inactive
same,outcome,[6],inactive
same,outcome,[8],inactive
same,outcome,[9],inactive
same,outcome,[10],inactive
same,activation,[11],38.5% (active)
same,outcome,[12],inactive
same,activation,[13],63.4% (active)
same,outcome,[14],inactive
same,outcome,[15],inactive
same,activation,[16],20.3% (active)
same,outcome,[17],inactive
CCCCN(C)C(=O)Cn1ncc2c3ccccc3n(CCC)c2c1=O,outcome,[1],inactive
same,outcome,[2],inactive
same,outcome,[3],inactive
same,potentiation,[4],37% (active)
same,outcome,[5],inactive
same,outcome,[6],inactive
same,outcome,[7],inactive
same,outcome,[8],inactive
same,outcome,[9],inactive
same,outcome,[10],inactive
same,outcome,[11],inactive
same,outcome,[12],inactive
same,outcome,[13],inactive
same,outcome,[14],inactive
same,potentiation,[15],42.7% (active)
same,outcome,[16],inactive
same,outcome,[17],inactive
Cc1ccc2nc(C(=O)N3CCc4c([nH]c5ccccc45)C3c3ccccn3)cn2c1 (configuration not stated),outcome,[1],inactive
same,outcome,[2],inactive
same,outcome,[3],inactive
same,outcome,[4],inactive
same,outcome,[5],inactive
same,outcome,[6],inactive
same,outcome,[7],inactive
same,outcome,[8],inactive
same,outcome,[9],inactive
same,outcome,[10],inactive
same,outcome,[11],inactive
same,outcome,[12],inactive
same,outcome,[13],inactive
same,outcome,[14],inactive
same,outcome,[15],inactive
same,outcome,[16],inactive
same,outcome,[17],inactive
Oc1c(Cl)cc(Cl)c(Cl)c1Cc1c(O)c(Cl)cc(Cl)c1Cl,activity increase over 3SD of controls,[18],45% (active)
same,activation over 3SD threshold,[19],-3.6%
same,"potentiation, less the hit threshold",[20],112% (active)
CC1(C(=O)OCc2cc(=O)n3cc(Br)ccc3n2)CC1(Cl)Cl (configuration not stated),outcome,[1],inactive
same,outcome,[2],inactive
same,potentiation,[3],15% (active)
same,potentiation,[4],84% (active)
same,outcome,[5],inactive
same,outcome,[6],inactive
same,outcome,[7],inactive
same,outcome,[8],inactive
same,outcome,[9],inactive
same,outcome,[10],inactive
same,outcome,[11],inactive
same,outcome,[12],inactive
same,outcome,[13],inactive
same,outcome,[14],inactive
same,potentiation,[15],56.2% (active)
same,outcome,[16],inactive
same,outcome,[17],inactive
CC(Nc1nc(N2CCCC2)nc2ccccc12)c1ccccc1 (configuration not stated),outcome,[1],inactive
same,outcome,[2],inactive
same,outcome,[3],inactive
same,outcome,[4],inactive
same,outcome,[5],inactive
same,outcome,[6],inactive
same,outcome,[7],inactive
same,outcome,[8],inactive
same,outcome,[9],inactive
same,outcome,[10],inactive
same,outcome,[11],inactive
same,outcome,[12],inactive
same,outcome,[13],inactive
same,outcome,[14],inactive
same,outcome,[15],inactive
same,outcome,[16],inactive
same,outcome,[17],inactive
Fc1cc(F)c2nc(Nc3nc4c(F)cccc4s3)sc2c1,activity increase over 3SD of controls,[18],-5.6%
same,activation over 3SD threshold,[19],-15.7%
same,"potentiation, less the hit threshold",[20],20.5% (active)
COc1cccc(N(C(=O)c2snc(C(N)=O)c2N)C(C(=O)NCC2CCCO2)c2ccc3ncccc3c2)c1 (configuration not stated),outcome,[1],inactive
same,outcome,[2],inactive
same,outcome,[3],inactive
same,outcome,[4],inactive
same,inhibition,[5],76% (active)
same,outcome,[6],inactive
same,outcome,[7],inactive
same,outcome,[8],inactive
same,outcome,[9],inactive
same,outcome,[10],inactive
same,outcome,[11],inactive
same,outcome,[12],inactive
same,outcome,[13],inactive
same,outcome,[14],inactive
same,outcome,[15],inactive
same,outcome,[16],inactive
same,outcome,[17],inactive
